Assay results published in PubChem BioAssay (NCI).
Where “and” joins values, the source holds several entries; their conditions need not be identical. Equal values may be shown once. The panel holds about 83,000 compounds, 20% with a hit somewhere; the sample as a whole holds those more often.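 Single-dose data. Exposure time 48 hours. Values below 10 considered active.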 Calls of active or inactive are those of the source.

Tests used:
Test in all cases: NCI-60 one-dose screen, 48 h (100 = growth as untreated, 0 = no growth, -100 = all killed)
EKVX NSCLC = settings: 10 µM unless noted
SN12C renal = settings: 10 µM unless noted
UO-31 renal = settings: 10 µM unless noted
TK-10 renal = settings: 10 µM unless noted
ACHN renal = settings: 10 µM unless noted
CAKI-1 renal = settings: 10 µM unless noted
A498 renal = settings: 10 µM unless noted
SR leukemia = settings: 10 µM unless noted
OVCAR-8 ovarian = settings: 10 µM unless noted
OVCAR-5 ovarian = settings: 10 µM unless noted
OVCAR-4 ovarian = settings: 10 µM unless noted
SK-OV-3 ovarian = settings: 10 µM
IGROV1 ovarian = settings: 10 µM unless noted
OVCAR-3 ovarian = settings: 10 µM unless noted
HS 578T breast = settings: 10 µM unless noted
NCI/ADR-RES ovarian = settings: 10 µM unless noted
CCRF-CEM leukemia = settings: 10 µM unless noted
MOLT-4 leukemia = settings: 10 µM unless noted
RPMI-8226 leukemia = settings: 10 µM

| SMILES | growth (EKVX NSCLC) | growth (SN12C renal) | growth (UO-31 renal) | growth (TK-10 renal) | growth (ACHN renal) | growth (CAKI-1 renal) | growth (A498 renal) | growth (SR leukemia) | growth (OVCAR-8 ovarian) | growth (OVCAR-5 ovarian) | growth (OVCAR-4 ovarian) | growth (SK-OV-3 ovarian) | growth (IGROV1 ovarian) | growth (OVCAR-3 ovarian) | growth (HS 578T breast) | growth (NCI/ADR-RES ovarian) | growth (CCRF-CEM leukemia) | growth (MOLT-4 leukemia) | growth (RPMI-8226 leukemia) |
| --- | --- | --- | --- | --- | --- | --- | --- | --- | --- | --- | --- | --- | --- | --- | --- | --- | --- | --- | --- |
| O=C(O)C[C@H](O)C[C@H](O)/C=C/c1c(C2CC2)nc2ccccc2c1-c1ccc(F)cc1 | 93.6% (inactive) | 30.3% (inactive) | 73.3% (inactive) | 111% (inactive) | 39.7% (inactive) | 26.1% (inactive) | -28.9% (active) | 12.1% (inactive) | 61.5% (inactive) | 79% (inactive) | 111% (inactive) | 93.7% (inactive) | 53.4% (inactive) | 103% (inactive) | 70.1% (inactive) | 37.2% (inactive) | – | – | – |
| O=C1N/C(=C\c2ccccc2)c2ncccc21 | 93.1% (inactive) | 100% (inactive) | 69% (inactive) | 121% (inactive) | 103% (inactive) | 93.6% (inactive) | 123% (inactive) | 76.4% (inactive) | 110% (inactive) | 118% (inactive) | 95.5% (inactive) | 89.9% (inactive) | 92.3% (inactive) | 99.2% (inactive) | 120% (inactive) | 103% (inactive) | 97.7% (inactive) | 80.7% (inactive) | 106% (inactive) |
| N#Cc1c(O)c2c(c(O)c1C#N)C(=O)c1ccccc1C2=O | 87.3% (inactive) | 0.389% (active) | 68.3% (inactive) | 87.5% (inactive) | 56.2% (inactive) | 85.7% (inactive) | 81.9% (inactive) | 15.4% (inactive) | 2.33% (active) | 108% (inactive) | 10.9% (inactive) | 109% (inactive) | 23.9% (inactive) | -9.86% (active) | 70.1% (inactive) | 0.847% (active) | 24.4% (inactive) | 8.65% (active) | – |
| Nc1ccccc1-c1n[nH]c(=O)[nH]c1=O | – | 97.7% (inactive) | 86.8% (inactive) | – | 104% (inactive) | 87.5% (inactive) | 107% (inactive) | – | 105% (inactive) | 109% (inactive) | 94.3% (inactive) | 108% (inactive) | 108% (inactive) | 118% (inactive) | 92.7% (inactive) | 102% (inactive) | – | 106% (inactive) | 105% (inactive) |
| COc1cc2nc(SCc3cc(OC)c(OC)c(OC)c3)n(-c3ccccc3OC)c(=O)c2cc1OC | – | 98% (inactive) | 36.3% (inactive) | – | 88.5% (inactive) | 42.9% (inactive) | 25.5% (inactive) | 23.8% (inactive) | 84.6% (inactive) | 89% (inactive) | 83.1% (inactive) | 98.2% (inactive) | 83.1% (inactive) | 48.2% (inactive) | 60.8% (inactive) | 62.9% (inactive) | – | 46.8% (inactive) | 71.2% (inactive) |
| O=c1cc(-c2ccc(O)cc2)oc2cc(O[C@@H]3O[C@H](CO)[C@@H](O)[C@H](O)[C@H]3O)cc(O)c12 | – | – | – | 46.1% [100 µM] (inactive) and 4% [100 µM] (active) | – | – | – | – | – | – | – | – | – | – | – | – | – | – | – |
| Nc1cc2c3c(cccc3c1)C(=O)N(c1ccc(OCCN3CCCCC3)cc1)C2=O | – | – | – | -13.5% [100 µM] (active) and -100% [100 µM] (active) | – | – | – | – | – | – | – | – | – | – | – | – | – | – | – |
| Cc1ccc(N=c2nc3sc4c(C)ccc(C)c4n3c(N)c2C#N)cc1 | – | 108% (inactive) | 89.6% (inactive) | – | 103% (inactive) | 88.4% (inactive) | 110% (inactive) | – | 104% (inactive) | 104% (inactive) | 88.9% (inactive) | 96.3% (inactive) | 95.1% (inactive) | 106% (inactive) | 104% (inactive) | 106% (inactive) | 85% (inactive) | 93.6% (inactive) | 85.1% (inactive) |
| Cc1ccc(C(=O)O[C@H](C(=O)O)[C@H](OC(=O)c2ccc(C)cc2)C(=O)O)cc1 | – | – | 85.1% (inactive) | – | – | – | – | 87.5% (inactive) | – | – | – | – | – | – | – | – | – | – | – |
| CC(C)(C)[Si](C)(C)OC1[C@@H](COC(=O)NC(=O)CCl)O[C@@H](n2cnc3c(N)ncnc32)[C@H]1O[Si](C)(C)C(C)(C)C (stereo partly specified) | – | -47.5% (active) | 20% (inactive) | – | 61.4% (inactive) | 19.3% (inactive) | 105% (inactive) | -57.5% (active) | -7.49% (active) | 77.4% (inactive) | 36.9% (inactive) | 87.8% (inactive) | -68.3% (active) | 0.626% (active) | 74.5% (inactive) | 46.6% (inactive) | -48.6% (active) | -54.7% (active) | -29.5% (active) |
| CC(C)(C)[Si](C)(C)OC1[C@@H](COC(N)=O)O[C@@H](n2cnc3c(N)ncnc32)[C@H]1O[Si](C)(C)C(C)(C)C (stereo partly specified) | – | 102% (inactive) | 51.9% (inactive) | – | 89.1% (inactive) | 91.9% (inactive) | 106% (inactive) | -31.8% (active) | 84.9% (inactive) | 99.2% (inactive) | 96.2% (inactive) | 91.7% (inactive) | 113% (inactive) | 75.6% (inactive) | 88.5% (inactive) | 87.4% (inactive) | 50.3% (inactive) | -40.1% (active) | – |
| O=c1nc(NO)[nH]c(=O)n1Cc1ccccc1 | – | 113% (inactive) | 90.3% (inactive) | – | 101% (inactive) | 93.1% (inactive) | 100% (inactive) | 107% (inactive) | 104% (inactive) | 101% (inactive) | 97% (inactive) | 99.3% (inactive) | 106% (inactive) | 120% (inactive) | 100% (inactive) | 105% (inactive) | 108% (inactive) | 109% (inactive) | 104% (inactive) |
| C=C1C(=O)OC2C1CC(O)/C(C)=C\CCC1(C)OC21 (stereo unspecified) | – | – | – | 76.7% [100 µM] (inactive) and -65% [100 µM] (active) | – | – | – | – | – | – | – | – | – | – | – | – | – | – | – |
| CC12NC(=C(C#N)C#N)C(C#N)=C3NC(N)=C(C#N)C(=C31)Oc1ccccc12 (stereo unspecified) | – | – | – | 22.5% [100 µM] (inactive) and -82.1% [100 µM] (active) | – | – | – | – | – | – | – | – | – | – | – | – | – | – | – |
| CC(C)=CCC/C(C)=C/CC/C(C)=C/CSc1ccc(Cl)cc1C(=O)O | – | – | – | -67.3% [100 µM] (active) and 28.4% [100 µM] (inactive) | – | – | – | – | – | – | – | – | – | – | – | – | – | – | – |
| CN1CCN(c2nc(-c3ccncc3)nc3sc4c(c23)CCCCCC4)CC1 | – | 67.8% (inactive) | 33.7% (inactive) | – | 68.3% (inactive) | 46.7% (inactive) | 31.7% (inactive) | 32.5% (inactive) | 82.9% (inactive) | 81.3% (inactive) | 71.7% (inactive) | 72.9% (inactive) | 76.2% (inactive) | 93.5% (inactive) | 5.17% (active) | 64.9% (inactive) | 79.5% (inactive) | 50.9% (inactive) | 69% (inactive) |
| COc1ccccc1-n1c(SCc2cc(OC)c(OC)c(OC)c2)nc2ccc(Cl)cc2c1=O | – | 70.3% (inactive) | 42.6% (inactive) | – | 44.2% (inactive) | 42.6% (inactive) | 5.01% (active) | 16.1% (inactive) | 55.3% (inactive) | 53.3% (inactive) | 63% (inactive) | 59.5% (inactive) | 47.7% (inactive) | 0.54% (active) | 39.6% (inactive) | 20.2% (inactive) | 2.88% (active) | 15.4% (inactive) | 17.4% (inactive) |
| CCOC(=O)C1=C(C)N2C(=NC3=C(CCCC/C3=C\c3cc(OC)c(OC)c(OC)c3)C2c2cc(OC)c(OC)c(OC)c2)S1 (stereo unspecified) | – | 75.2% (inactive) | 54.3% (inactive) | – | 69.6% (inactive) | 65.6% (inactive) | 52% (inactive) | 47.4% (inactive) | 63.6% (inactive) | 85.6% (inactive) | 69.3% (inactive) | 77.8% (inactive) | 71.6% (inactive) | 64.5% (inactive) | 96.1% (inactive) | 62.1% (inactive) | 70.9% (inactive) | 45.3% (inactive) | – |
| CC(=O)O[C@@H]1C[C@@]2(C)[C@@H]3CC=C4[C@@H](C[C@H](O)C(=O)C4(C)C)[C@]3(C)C(=O)C[C@]2(C)[C@H]1[C@@](C)(O)C(=O)/C=C/C(C)(C)OC(C)=O | – | – | – | -62% [100 µM] (active) and -91% [100 µM] (active) | – | – | – | – | – | – | – | – | – | – | – | – | – | – | – |
| CCOC(=O)C1=C(C)N2C(=NC3=C(CCCC/C3=C\c3ccccc3)C2c2ccccc2)S1 (stereo unspecified) | – | 101% (inactive) | 91% (inactive) | – | 102% (inactive) | 90.2% (inactive) | 92.3% (inactive) | 90.9% (inactive) | 103% (inactive) | 94.8% (inactive) | 93.4% (inactive) | 88.5% (inactive) | 108% (inactive) | 107% (inactive) | 99.6% (inactive) | 101% (inactive) | 98.3% (inactive) | 96.4% (inactive) | 96.2% (inactive) |
| CC(=O)OC(=C(C#N)C#N)c1nccnc1C(C)=O | – | – | – | 102% [20 µM] (inactive) and -96% [20 µM] (active) | – | – | – | – | – | – | – | – | – | – | – | – | – | – | – |
